High-throughput results: PubChem, National Center for Advancing Translational Sciences (NCATS)
Sampled rows, rich in hits. Any-hit rate of the full collection: about 9.4%.
HTT cytoprotect: qHTS Multiplex Assay to Identify Dual Action Probes in a Cell Model of Huntington: Cytoprotection (ATP). PC12 HTT-Q103 induced, cytoprotection, ATP luminescence, 40 h. Potency, µM (series often up to 56.4 µM), for the others: cytoprotection (ATP increase), actives largely listed as activators. hit rate 0.14% among 230,000; further: potency means the concentration at half of the fitted maximal effect; % of control where 0% means no effect; nearly all actives have a fitted effect of over 45% in size
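Rat PC12, Q103 Htt exon1-GFP fusion, ecdysone promoter; tebufenozide inducer 100 nM final; compound titration; qHTS, 1500 cells/well; ATPlite luminescent read.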
ALDH1A1 inh: qHTS Assay for Inhibitors of Aldehyde Dehydrogenase 1 (ALDH1A1) | Aldehyde dehydrogenase 1A1 (Homo sapiens), P00352 | Purified ALDH1A1, NADH fluorescence, propionaldehyde substrate | Potency, µM (titrated, usually from 75.3 µM), inactives show at the top dose activity, negative = inhibition, most hits filed as inhibitors | hit rate 7.3% among 220,000 | AID 1030, 2008; active means well fitted inhibition curve with a large enough effect, not every such curve was filed as active; inconclusive means small, poorly fitted or top-dose-only effect, or another doubt; inactive means no such curve, though single readings can be large or run the other way;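 further: potency means the concentration at half of the fitted maximal effect; plate controls were no enzyme wells and a reference inhibitor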
IMPase cell inh: qHTS Assay for Identifying the Cell-Membrane Permeable IMPase Inhibitors. inhibition (IP1 accumulation), % at 46.1 µM. 120,000 tested, under 10 active. CHO-M1 cells, IP1 accumulation, HTRF TR-FRET ratio; active means well fitted curve in the direction sought with a large enough effect in the signal ratio, not every such curve was filed as active; inconclusive means small, poorly fitted or top-dose-only effect, or a change in a side signal; inactive means no such curve, though single readings can be large or run the other way; the % refers to the signal ratio;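 further: cells stimulated with carbachol in lithium chloride buffer; plate controls were DMSO basal wells for no effect and reference inhibitor wells for full effect; higher means more IMPase inhibition seen as more IP1 and lower FRET ratio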
Target sequence (P97697 whole entry, looked up): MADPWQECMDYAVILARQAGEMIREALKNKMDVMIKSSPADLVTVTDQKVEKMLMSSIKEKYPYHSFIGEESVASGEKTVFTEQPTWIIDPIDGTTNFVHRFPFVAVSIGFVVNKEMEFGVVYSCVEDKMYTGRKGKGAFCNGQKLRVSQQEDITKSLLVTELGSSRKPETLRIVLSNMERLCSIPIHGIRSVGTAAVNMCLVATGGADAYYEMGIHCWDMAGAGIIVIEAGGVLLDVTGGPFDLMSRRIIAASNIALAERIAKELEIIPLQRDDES
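Carbachol-driven Gq signalling in CHO-M1 cells (2000/well) generates IP1. Compounds that block IMPase raise IP1 and so reduce the FRET signal from Eu-anti-IP1 and d2-IP1 after a 10 min room-temperature lysis.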
HPGD block: qHTS Assay for Inhibitors of HPGD (15-Hydroxyprostaglandin Dehydrogenase). hit rate 4.3% among 150,000. Potency, µM, inactives show at the top dose activity change, negative = inhibition, usual class: inhibitors. 15-hydroxyprostaglandin dehydrogenase [NAD(+)] (Homo sapiens), P15428. purified HPGD, NADH fluorescence kinetic, PGE2 substrate; active means well fitted inhibition curve with a large enough effect, not every such curve was filed as active; inconclusive means small, poorly fitted or top-dose-only effect, or another doubt; inactive means no such curve, though single readings can be large or run the other way; further: potency means the concentration at half of the fitted maximal effect; on the % scale 0 is the no-effect control and ±100 the full control effect
Target sequence (P15428 whole entry, looked up): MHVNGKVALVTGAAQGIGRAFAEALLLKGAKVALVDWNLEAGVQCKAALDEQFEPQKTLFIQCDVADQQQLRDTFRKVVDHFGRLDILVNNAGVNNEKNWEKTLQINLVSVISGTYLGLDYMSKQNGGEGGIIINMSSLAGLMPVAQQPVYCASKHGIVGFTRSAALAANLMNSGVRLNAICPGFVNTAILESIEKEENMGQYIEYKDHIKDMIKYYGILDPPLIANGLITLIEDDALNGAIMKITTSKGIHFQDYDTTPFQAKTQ
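20 nM HPGD preincubated 15 min at room temperature with compound in 50 mM Tris-HCl pH 8, 0.01% Tween 20. Started with 1 mM NAD+ and 30 uM prostaglandin E2; NADH fluorescence (360/450 nm) read 5 times over 30-s intervals, last minus first.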
IMPase Li inh: qHTS Assay for Identifying the Cell-Membrane Permeable IMPase Inhibitors: Potentiation with Lithium; CHO-M1 cells, IP1 TR-FRET (IP-One), carbachol + lithium; Potency, µM (doses to about 59.4 µM), for inactives: at the highest dose activity, negative = IMPase inhibition, usual class: inhibitors; hit rate 0.35% among 210,000;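 further: IP1 builds up when IMPase is blocked and the TR-FRET signal falls; potency means the concentration at half of the fitted maximal effect; plate controls were basal vehicle for no effect and high inhibitor control for full effect; nearly all actives have a fitted effect of over 50% in size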
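IP1 accumulation measured by competitive TR-FRET in lysed CHO-M1 cells after 30 min compound exposure at 37C, with a small lithium addition to potentiate weak responses. Hill-equation AC50 from ratio and donor-channel data.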
HTT aggregate: qHTS Multiplex Assay to Identify Dual Action Probes in a Cell Model of Huntington: Aggregate Formation (GFP); PC12 HttQ103-GFP aggregates, Acumen cytometry, 40 h; Potency, µM (titrated, usually from 46.1 µM), inactives show top-dose activity change, negative = inhibition, hits mostly inhibitors; hit rate 1.1% among 220,000; AID 1688, 2009; further: potency means the concentration at half of the fitted maximal effect; on the % scale 0 is the no-effect control and ±100 the full control effect; nearly all actives have a fitted effect of over 60% in size
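Ecdysone-promoter PC12 model expressing HTT exon 1 Q103 fused to GFP, induced by tebufenozide at 100 nM final. Compounds titrated; aggregates sized 1–25 µm scored on a 488 nm laser cytometer.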
Numbers without * were called inactive; ! = not confirmed by another sample; [ ] = another dose, or the depositor's remark. Unless noted, the call rests on the fitted dose curve; in most records, active means well fitted curve in the direction sought with a large enough effect; inconclusive means small, poorly fitted or top-dose-only effect, or another doubt; inactive means no such curve, though single readings can be large; an effect the other way counts as inactive or inconclusive.

For Cc1ccnc(-n2c(C)cc(C=C3C(=O)N(C)C(=S)N(C)C3=O)c2C)c1 the results were HTT cytoprotect 8.9%, ALDH1A1 inh inconclusive, IMPase cell inh 4.8, HPGD block 31.6µM*, IMPase Li inh -2.6%[38.3 µM] and HTT aggregate 12.1%.
CC[C@H](CO)NC(=O)[C@H]1C=C2c3cccc4[nH]cc(c34)C[C@H]2N(C)C1 was read as HTT cytoprotect -3.3%.
For CC(C)C#N the results were HTT cytoprotect -4.1%, ALDH1A1 inh 15.8%, HPGD block -13.7% and IMPase Li inh 20.2%.
For CC(=O)C1=C(O)[C@@H]2[C@@H]3c4c[nH]c5cccc(c45)C[C@@H]3C(C)(C)N2C1=O the results were HTT cytoprotect -57.3%, ALDH1A1 inh inconclusive, IMPase cell inh 5.1, HPGD block -18.7% and IMPase Li inh 26.7%.
Screening COc1cc(C=C2C(=O)NC(=O)NC2=O)ccc1OCc1ccc([N+](=O)[O-])cc1 returned HTT cytoprotect -26.7%, ALDH1A1 inh 15µM*, IMPase Li inh 2.9% and HTT aggregate 11.9%.
`Cc1c(C=O)c2ccccc2n1Cc1ccccc1F` gave HTT cytoprotect 2.8%[10 µM], ALDH1A1 inh inconclusive, IMPase Li inh 4.6% and HTT aggregate -11.6%[9.22 µM].
Screening C[C@H](N[C@@H](C)CCc1ccccc1)[C@H](O)c1ccc(O)cc1 returned HTT cytoprotect 16.7%[1.9 µM] and IMPase cell inh 7.3.
COc1cccc(N2CCN(Cc3ccc(Cl)cc3)CC2)c1 was read as HTT cytoprotect 8.0%, ALDH1A1 inh 10µM*, IMPase cell inh 6.0, HPGD block -14.3%, IMPase Li inh 12.8%[38.3 µM] and HTT aggregate 9.8%[9.22 µM].
Screening Cc1ccc(N2C(=O)NC(=O)/C(=C\c3ccsc3)C2=O)cc1C returned HTT cytoprotect 13.7%[10 µM], ALDH1A1 inh -6.9%, IMPase cell inh -11.2, HPGD block 31.6µM*, IMPase Li inh 9.1% and HTT aggregate -11.0%.
`COc1ccc2c(c1)[nH]c1c(C)nccc12` gave HTT cytoprotect -92.7%, ALDH1A1 inh 5.62µM*, IMPase cell inh -1.3, HPGD block inconclusive and IMPase Li inh -4.4%.
`CCOc1ccc(CC2C(=O)NC(=O)N(c3ccc(CC)cc3)C2=O)cc1` (stereo not given) gave HTT cytoprotect 2.6%, ALDH1A1 inh 22.4µM*, IMPase cell inh inconclusive, HPGD block -12.6%, IMPase Li inh 26.6%[38.3 µM] and HTT aggregate 13.1%.
For CCN(CC)c1ccc(CC2C(=O)N(C)C(=O)N(C)C2=O)cc1 the results were HTT cytoprotect 2.7%, ALDH1A1 inh 4.47µM*, IMPase cell inh -1.9, HPGD block -12.5%, IMPase Li inh -0.3% and HTT aggregate 18.7%.
CC(=O)Nc1ccc(S(=O)(=O)N(C)CCOCc2ccccc2)cc1 was read as HTT cytoprotect 3.4%, ALDH1A1 inh inconclusive, IMPase cell inh -6.6, HPGD block -6.8%, IMPase Li inh 35.5%[38.3 µM] and HTT aggregate 11.2µM*.
For N=c1c2c(n(Cc3ccc(Cl)cc3Cl)c3c1CCC3)CCCC2 the results were HTT cytoprotect -48.7%, ALDH1A1 inh 0.5%, IMPase cell inh 5.4, HPGD block 5.8%, IMPase Li inh 37.2%[38.3 µM] and HTT aggregate 6.31µM*.
Screening COCCN1C(=O)NC(=O)/C(=C\c2ccc(F)cc2)C1=O returned HTT cytoprotect -9.4%, ALDH1A1 inh 10.1%, IMPase Li inh 1.2% and HTT aggregate 10.6%.
CCOC(=O)c1c(/N=C/c2c(O)n(-c3cccc(C)c3)c(=O)[nH]c2=O)sc2c1CCCC2 was read as HTT cytoprotect -29.4%[10 µM], ALDH1A1 inh inconclusive, HPGD block -22.3%, IMPase Li inh 5.0% and HTT aggregate 12.4%.
Screening CC(=O)Nc1ccc(OC(=O)N(C)c2ccccc2)cc1 returned HTT cytoprotect -1.1%, ALDH1A1 inh 6.3%, IMPase cell inh -12.8, HPGD block -3.6%, IMPase Li inh 25.0%[38.3 µM] and HTT aggregate -7.5%.
CCN1C[C@]2(C)CC[C@@H](O)[C@]34[C@@H]5CC6[C@@H](OC)C[C@@](O)([C@H]5[C@@H]6O)[C@@H](C[C@@H]23)[C@H]14 was read as HTT cytoprotect -4.5%[1.9 µM] and IMPase cell inh inconclusive.
O=C1NC(=O)N(CCc2ccc(F)cc2)C(=O)/C1=C/c1cccs1 was read as HTT cytoprotect -12.0%, ALDH1A1 inh 1.41µM*, IMPase Li inh -4.2% and HTT aggregate 0.5%.
For O=c1[nH]c(=O)n(Cc2ccco2)c(O)c1C=NC1CC1 the results were HTT cytoprotect -29.4%[0.074 µM], ALDH1A1 inh 14.1µM*, IMPase cell inh 4.6, HPGD block -25.0%, IMPase Li inh -11.3%[38.3 µM] and HTT aggregate -22.4%.
`C[C@@]12CC[C@H]3[C@@H](CCC4=C(O)C(=O)CC[C@]43C)[C@H]1CCC2=O` gave HTT cytoprotect 6.6%[1.9 µM] and IMPase cell inh 3.5.
For c1ccc2c(c1)CCCC2 the results were HTT cytoprotect 19.9%, ALDH1A1 inh -16.0%, HPGD block -6.7% and IMPase Li inh 19.2%.
O=C(Nc1cccc(F)c1)N1CC2(CCNCC2)C1 was read as HTT cytoprotect 11.3%, ALDH1A1 inh -9.2%, HPGD block -9.0% and IMPase Li inh 15.2%.
O=C(O)CCn1cc(C=C2C(=O)NC(=S)NC2=O)c(-c2cc3ccccc3oc2=O)n1 was read as HTT cytoprotect 28.6%[10 µM], ALDH1A1 inh inconclusive, IMPase Li inh -14.3% and HTT aggregate 11.5%[9.22 µM].
C=CCN1C(=O)/C(=C/c2ccc(N3CCOCC3)o2)C(=O)NC1=S was read as HTT cytoprotect -7.0%[0.074 µM], ALDH1A1 inh -6.4%, HPGD block 28.2µM*, IMPase Li inh -3.7% and HTT aggregate -3.6%.
CCC(=NCCc1c[nH]c2ccccc12)c1c(O)n(C)c(=O)n(C)c1=O was read as HTT cytoprotect -28.4%, ALDH1A1 inh 2.9%, IMPase cell inh 4.3, HPGD block -4.7%, IMPase Li inh 45.0%[38.3 µM] and HTT aggregate 7.94µM*.
For C=C(C)[C@]12C[C@@H](C)[C@@]34O[C@](Cc5ccccc5)(O[C@@H]1[C@@H]3C=C(COC(=O)Cc1ccc(O)c(OC)c1)C[C@]1(O)C(=O)C(C)=C[C@@H]41)O2 the results were HTT cytoprotect -332.7%, ALDH1A1 inh 0.8%, HPGD block -7.0% and IMPase Li inh 3.6%.
`C=CC(=O)OCC(C)C` gave HTT cytoprotect 4.3%, ALDH1A1 inh 15.5%, HPGD block -9.1% and IMPase Li inh 5.4%.
